A selection: hits, their analogues and other compounds. The true share with any hit is near 21%.
SARS PLpro yeast: qHTS of Yeast-based Assay for SARS-CoV PLP. S. cerevisiae expressing SARS-CoV PLpro, growth rescue. 330,000 compounds, 0.19% hits. Potency, µM (series often up to 32.9 µM), without a hit: at the top dose activity, positive = growth rescue, most hits filed as activators. AID 485353, 2010; calls by dose curve; also: potency is read from the fitted curve at half-maximal effect; 0% is about no effect; nearly all actives have a fitted effect of over 55% in size
Pf growth 96h: Primary qHTS for delayed death inhibitors of the malarial parasite plastid, 96 hour incubation | P. falciparum luciferase reporter growth, 96 h | Potency, µM (top dose mostly 28.7 µM), for inactives: at the top dose activity change, negative = inhibition, actives largely listed as inhibitors | 320,000 compounds, 6.9% hits | AID 504834, 2011; also: potency is read from the fitted curve at half-maximal effect; % is scaled to controls: 0 for no effect and ±100 for the full control effect
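Cell-based qHTS: luciferase-tagged P. falciparum in erythrocytes (2% hematocrit, 0.05% parasitemia final) incubated with compounds for 96 hours, 37 C, 5% CO2; luciferase detection reagent then added and luminescence measured.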
Pf growth 48h: Primary qHTS for delayed death inhibitors of the malarial parasite plastid, 48 hour incubation. AID 504832, 2011. Potency, µM (highest dose often 28.7 µM), inactives show top-dose activity change, negative = inhibition, actives largely listed as inhibitors. 310,000 compounds, 5.9% hits. P. falciparum luciferase growth in erythrocytes, 48 h; also: potency is read from the fitted curve at half-maximal effect; % is scaled to controls: 0 for no effect and ±100 for the full control effect
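Luciferase-expressing parasites in RBCs, 2% Hct / 0.1% parasitemia final; RPMI 1640 + 0.5% Albumax; 37 C, 5% CO2, one generation; luminescence read-out, lower signal = inhibition.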
Cycloheximide cs: Cycloheximide Counterscreen for Small Molecule Inhibitors of Shiga Toxin. cell reporter, cycloheximide protein synthesis inhibition counterscreen. AID 2314, 2010. max response, %. 300,000 compounds, 12% hits; in the data active = max response mostly above about 13%, no sharp cut-off; inactive = mostly below about 14%; also: read at 38.3 µM for the half of the compounds with a filed dose; 0% is about no effect
Shiga toxin inh: A qHTS for Small Molecule Inhibitors of Shiga Toxin. Vero cells, Shiga toxin protein synthesis inhibition reporter. inhibition, % at 38.7 µM. 290,000 compounds, 9.2% hits; in the data active = inhibition mostly above about 28%, no sharp cut-off; inactive = mostly below about 43%; also: 0% is about no effect
NS1 inh: qHTS Assay for Inhibitors of Influenza NS1 Protein Function; 270,000 compounds, 0.4% hits; Potency, µM (titrated, usually from 46.1 µM), inactives show at the highest dose activity, positive = more growth; calls by dose curve; also: potency is read from the fitted curve at half-maximal effect; actives are rising curves; nearly all actives have a fitted effect of over 50% in size
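Read-out: OD600 growth recovery of NS1-expressing budding yeast. Cells grown overnight at 30C in -URA glucose medium, washed, resuspended and diluted 1:100 in 2% galactose assay medium, pH 6.0. Same strain lacking NS1 served as positive control.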
* hit, by the source's call; ? = inconclusive; nt = not tested or not shown. Unless noted, calls follow the shape of the dose curve; as a rule, active = well fitted inhibition curve with a large enough effect; inconclusive = small, poorly fitted or top-dose-only effect, or another doubt; inactive = no such curve, though single readings can be large or run the other way.

SMILES | SARS PLpro yeast | Pf growth 96h | Pf growth 48h | Cycloheximide cs | Shiga toxin inh | NS1 inh
CC(C)(C)c1ccc(C(=O)N2CCN(c3ccc(N4CCOCC4)nn3)CC2)cc1 | -1% | ? | ? | nt | nt | nt
COc1ccc(C(=O)CC(=O)C(=O)Nc2cc(OC)ccc2OC)cc1 | 3% | ? | nt | -2 | 3 | 4%
O=c1cc(O)c2c(=O)n(Cc3ccccc3)c3ccccc3c2o1 | -4% | ? | 8.3µM* | 1 | -20 | nt
CCCCCCCCCCCCCCCC[N+](C)(C)Cc1ccccc1 | nt | 3µM* | 1.7µM* | nt | nt | nt
COc1ccc(F)cc1C(=O)C1CCCN(C(=O)c2ocnc2C)C1 (stereo not given) | -1% | 61% | 30% | 2 | 1 | 3%
O=C(CN1CCOCC1)Nc1ccc2c(c1)CCC2 | 2% | 134% | 137% | 17* | 34 | -33%
CCOc1cc(/C=C(\C#N)c2nc3ccccc3[nH]2)ccc1OC(C)C(=O)O (stereo not given) | -1% | 17% | -22% | 30* | 77* | 10%
CCCn1c(CC)nc([N+](=O)[O-])c1Sc1ccc(C)cc1 | -5% | 10µM* | ? | 5 | -32 | 1%
C/C(=N\NC(=O)CC#N)c1cc2ccccc2oc1=O | 3% | ? | 0% | 16* | 29* | ?
COc1ccc(C(=O)CC(=O)C(=O)Nc2ccc(OC)c(Cl)c2)cc1 | 2% | -12% | nt | 17* | 22 | 0%
Cc1cccc(NC(=O)CCS(=O)(=O)c2ccc(Br)cc2)c1 | 0% | 24% | 24% | 1 | 26 | -5%
CCOC(=O)Nc1ccc2c(CN3CCN(S(=O)(=O)c4ccccc4F)CC3)cc(=O)oc2c1 | 0% | 10µM* | 9.3µM* | nt | nt | nt
CNc1c(NS(=O)(=O)c2cc(OC)ccc2OC)c(=O)oc2ccccc12 | 3% | 11% | ? | 8 | -2 | 7%
Nc1c2c(nc3ccn(-c4ccccc4)c(=O)c13)CCCCC2 | 11% | 17µM* | ? | -2 | 5 | -3%
CCOc1ccc2nc(N3C(=O)C(O)=C(C(=O)c4ccco4)C3c3ccco3)sc2c1 (stereo not given) | -1% | -2% | 53% | nt | nt | nt
COC(=O)C1=C(c2ccc(F)cc2OCc2ccccc2)C[C@@H]2CC[C@H]1N2C(=O)NCc1cc(C)oc1C(F)(F)F | -2% | nt | nt | nt | nt | nt
CC[C@@H]1C/C=C\Cc2ccccc2[C@H](C(=O)C[C@@H](O)CC(C)=O)OC1=O | 4% | nt | nt | nt | nt | nt
Cc1ccc(C(=O)N/N=C\c2cccs2)cn1 | 0% | 17% | 70% | 25* | 82* | nt
COc1ccc(CCN(C)C2CCCN(C(=O)c3sccc3C)C2)cc1OC (stereo not given) | ? | 15% | -5% | 11 | -6 | 4%
CN1CCC(=NNC(=O)CSc2ccc(Cl)cc2)CC1 | 0% | 116% | 51% | -3 | -6 | 1%
Cc1ccc(S(=O)(=O)NC(CC(C)C)C(=O)Nc2nccs2)cc1 (stereo not given) | -5% | nt | ? | -2 | -47 | 4%
Cn1c(=O)c2c(ncn2Cc2cccc(Cl)c2)n(C)c1=O | 7% | 0.93µM* | ? | 9 | 12 | 14%
CCCCCCCCCCCCCCCCOC[C@H](COP(=O)([O-])OCC[N+](C)(C)C)OC(=O)CCCCCCCC(=O)O | nt | nt | nt | -3 | -8 | nt
N#Cc1ccc(NC(=O)Cn2cnc(S(=O)(=O)N3CCc4ccccc43)c2)cc1 | 0% | 12µM* | 1% | 14 | 1 | 9%
COCCn1c(C)cc(C(=O)CN2C(=O)NC3(CCCCCC3)C2=O)c1C | 1% | 99% | 42% | nt | nt | nt

Bioassay records from PubChem BioAssay.
